# An excerpt weighted towards active compounds, which were near 1% of everything screened.
# APEX1 inh = qHTS Assay for Inhibitors of the Human Apurinic/apyrimidinic Endonuclease 1 (APE1); recombinant APE1, TAMRA/BHQ-2 abasic DNA cleavage fluorescence; 350,000 compounds, 0.35% hits; DNA repair nuclease/redox regulator APEX1 (Homo sapiens), P27695; Potency, µM (highest dose often 65.8 µM), for the others: at the highest dose activity change, negative = inhibition, usual class: inhibitors; AID 2517, 2012;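 note: plate controls were vehicle for no effect and reference inhibitor for full effect; nearly all actives have a fitted effect of over 55% in size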
# Target sequence (P27695 whole entry, looked up): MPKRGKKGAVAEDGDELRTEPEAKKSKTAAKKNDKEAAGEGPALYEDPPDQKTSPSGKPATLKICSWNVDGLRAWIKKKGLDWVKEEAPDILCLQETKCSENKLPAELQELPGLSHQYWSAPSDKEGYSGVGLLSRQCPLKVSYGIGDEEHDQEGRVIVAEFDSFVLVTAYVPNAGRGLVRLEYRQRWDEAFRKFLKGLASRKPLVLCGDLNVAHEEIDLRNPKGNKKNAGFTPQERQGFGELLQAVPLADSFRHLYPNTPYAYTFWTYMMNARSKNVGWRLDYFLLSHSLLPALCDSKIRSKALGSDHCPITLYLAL
#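 0.75 nM APE1 + cpd, 15 min RT; start w/ 50 nM TAMRA/BHQ-2 THF-abasic dsDNA; kinetic fluor 525/598 nm ×3 reads @60 s; Δ(read3−read1); normalized to DMSO and NSC13755 control wells.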
# FEN1 inhibitor = qHTS Assay for the Inhibitors of Human Flap endonuclease 1 (FEN1); P39748; Recombinant FEN1 flap cleavage, fluorescence, 15 min; Potency, µM (doses to about 114 µM), inactives show at the highest dose activity change, negative = inhibition, actives largely listed as inhibitors; 390,000 compounds, 0.35% hits; note: nearly all actives have a fitted effect of over 65% in size
# Target sequence (P39748 whole entry, looked up): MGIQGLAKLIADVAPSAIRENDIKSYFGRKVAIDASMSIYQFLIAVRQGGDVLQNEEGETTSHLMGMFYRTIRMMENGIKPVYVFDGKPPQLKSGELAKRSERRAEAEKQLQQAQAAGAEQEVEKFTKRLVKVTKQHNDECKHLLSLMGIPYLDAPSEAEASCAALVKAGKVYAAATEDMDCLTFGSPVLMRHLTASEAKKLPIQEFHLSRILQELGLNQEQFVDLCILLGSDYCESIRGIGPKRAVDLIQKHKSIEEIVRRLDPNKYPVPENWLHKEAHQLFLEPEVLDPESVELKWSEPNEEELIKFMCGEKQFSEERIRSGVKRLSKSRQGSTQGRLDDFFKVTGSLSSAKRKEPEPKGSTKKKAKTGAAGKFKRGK
#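 Nuclease activity of 10 nM FEN1 was measured after 15 min of room-temperature exposure to titrated compounds, by adding 50 nM flap substrate and reading plates at 0 and 15 min.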
# BLM inh = qHTS Assay for Inhibitors of Bloom's syndrome helicase (BLM); RecQ-like DNA helicase BLM (Homo sapiens), P54132; recombinant BLM DNA unwinding, fluorescence dequenching; Potency, µM (top dose mostly 56.1 µM), for inactives: at the top dose activity change, negative = inhibition, most hits filed as inhibitors; 350,000 compounds, 0.2% hits; AID 2528, 2010;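 note: plate controls were vehicle for no effect and no enzyme for full effect; nearly all actives have a fitted effect of over 35% in size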
# L3MBTL1 inh = qHTS Assay for the Inhibitors of L3MBTL1 | AlphaScreen L3MBTL1–H3K9me1 peptide binding | Potency, µM (highest dose often 57.1 µM), for the others: at the top dose activity, negative = inhibition, most hits filed as inhibitors | 230,000 compounds, 0.66% hits | AID 485360, 2010; note: nearly all actives have a fitted effect of over 60% in size
#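 First, the protein-peptide complex forms for 30 min at room temperature (L3MBTL1 50 nM, biotinylated H3K9me1 peptide 75 nM). Next, compounds are pin-transferred and incubated 30 min. Finally, AlphaScreen beads are added and read after 30 min.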
# RECQ1 inh = qHTS Assay for Inhibitors of RecQ-Like Dna Helicase 1 (RECQ1). ATP-dependent DNA helicase Q1 (Homo sapiens), P46063. RECQ1 DNA unwinding, red fluorescence kinetic read. Potency, µM (top dose mostly 57.3 µM), for the others: at the highest dose activity, negative = inhibition, hits mostly inhibitors. 240,000 compounds, 0.54% hits. AID 2549, 2010;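 note: plate controls were vehicle for no effect and no enzyme for full effect; nearly all actives have a fitted effect of over 30% in size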
#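 RECQ1T1 50 nM; forked duplex (20 bp + 30-nt ss tails) 200 nM, ATP 2 mM final; pH 8.0, 2 mM MgCl2, 2.5 ug/ml poly(dI-dC); 15 min compound preincubation; discontinuous kinetic read over 2 h at RT.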
# WRN helicase inh = qHTS for Inhibitors of WRN Helicase. 360,000 compounds, 0.46% hits. Potency, µM (highest dose often 114 µM), inactives show at the highest dose activity change, negative = inhibition, usual class: inhibitors. WRN helicase unwinding, fluorescent forked duplex, kinetic. Bifunctional 3'-5' exonuclease/ATP-dependent helicase WRN (Homo sapiens), Q14191; note: nearly all actives have a fitted effect of over 55% in size
#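 WRN at 20 nM final was preincubated with compound for 15 min at room temperature; reaction started with 100 nM forked duplex oligonucleotide carrying fluorophore and quencher plus 2 mM ATP (final). Unwinding followed kinetically by red fluorescence (ex 525/em 598 nm).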
# Starred values were filed as active, the others as inactive; i = inactive; ? = inconclusive; . = not tested or not shown; ! = not active in a repeat; [ ] = remark or other dose. Calls come from the whole dose curve; as a rule, active = well fitted curve in the direction sought with a large enough effect; inconclusive = small, poorly fitted or top-dose-only effect, or another doubt; inactive = no such curve, though single readings can be large; an effect the other way counts as inactive or inconclusive. Unless noted, % is set by controls: 0 for no effect and ±100 for the full control effect; potency is the fitted concentration of half-maximal effect.
SMILES,APEX1 inh,FEN1 inhibitor,BLM inh,L3MBTL1 inh,RECQ1 inh,WRN helicase inh
CCN(CC)C(=O)c1ccc2c(c1)C1C=CCC1C(C(=O)O)N2 (stereo not given),15.3%,?,-14.3%,.,.,44.7µM*
CCOC(=O)c1c(/N=C/C2C(=O)NC(=S)NC2=O)sc2c1CCC2,-4.1%,-21.8%,-3.9%,-16.8%,-9.0%,56.2µM*
CCOc1ccc(N2C(=O)/C(=C\c3cccs3)C(=O)NC2=S)cc1,-6.1%,?,-3.9%,25.1µM*,-21.4%,39.8µM*
CCc1ccccc1N1C(=O)/C(=C/c2ccc(N3CCN(C)CC3)o2)C(=O)NC1=S,1.0%,?,-7.9%,-2.2%,-11.8%,50.1µM*
O=C1C[C@@H](c2ccc(O)cc2)Oc2cc(O)cc(O)c21,-1.5%,6.3%,0.7%,9.5%,-3.3%,2.7%
CCOc1ccc(N2C(=O)/C(=C/c3ccco3)C(=O)NC2=S)cc1,21.2µM*,?,?,-8.0%[2.29 µM],.,11.2µM*
CN1CCc2cc(O)cc3c2[C@H]1Cc1ccc(O)c(O)c1-3,.,79.4µM*!,.,.,.,-34.6%
O=C(Cl)OCc1ccccc1,6.0%,.,.,.,-7.9%,.
CC(C)[C@H](CO)Nc1nc(Nc2cccc(Cl)c2)c2ncn(C(C)C)c2n1,?,.,-16.7%,.,-4.8%,.
CC(=O)[C@@]1(O)CC[C@H]2C3CCC4=CC(=O)CC[C@]4(C)C3CC[C@@]21C (stereo not given in full),15.9%,.,.,.,i,.
O=C(O[C@@H]1Cc2c(O)cc(O)cc2O[C@@H]1c1cc(O)c(O)c(O)c1)c1cc(O)c(O)c(O)c1,0.891µM*,.,-4.9%,.,3.16µM*,.
Cc1ccccc1N1C(=O)NC(=O)/C(=C/c2ccc(N3CCOCC3)o2)C1=O,?,3.4%,-1.0%,-13.8%,i,-7.5%
CCCCCCCCCCCCCCOS(=O)(=O)O,-3.8%,.,?,.,?,.
CC(C)C1C(=O)N2CCC[C@H]2[C@]2(O)O[C@](NC(=O)[C@@H]3C=C4c5cccc6[nH]cc(c56)C[C@H]4N(C)C3)(C(C)C)C(=O)N12 (stereo not given in full),-2.8%,.,.,.,-26.8%,.
Cc1cc(/C=C2/C(=O)NC(=O)N(Cc3ccco3)C2=O)c(C)n1-c1ccccc1O,-5.8%,0.2%,-2.4%,-14.8%,-1.2%,-10.6%[11.6 µM]
Cc1ccccc1N1C(=O)/C(=C/c2ccco2)C(=O)NC1=S,0.0752µM*,.,0.891µM*,.,.,.
Nc1ccccc1C(=O)O,-0.7%,.,-10.8%,.,6.5%,.
CCOC(=O)c1cc(C)sc1/N=C/C1C(=O)NC(=S)NC1=O,5.1%,-8.5%,-6.2%,-16.6%,i,50.1µM*
O=C1C(=O)C(Cl)=C(Cl)C(Cl)=C1Cl,.,.,.,.,.,39.8µM*
O=C1NC(=O)N(c2ccc(F)cc2)C(=O)/C1=C/c1ccsc1,1.1%,-15.2%,2.7%,2.9%,-4.7%,?
O=c1[nH]sc2cc(F)ccc12,0.3%,?,2.9%,.,-2.2%,31.6µM*
O=C1C(Cl)=C(Cl)C(=O)C(Cl)=C1Cl,39.8µM*,.,-11.2%,.,?,.
O=[N+]([O-])/C=C/c1ccccc1,5.3%,.,.,.,6.7%,.
CN1C(=O)NC(=O)/C(=C\c2ccc([N+](=O)[O-])o2)C1=O,?,15.8µM*,22.5%,10µM*,i,25.1µM*
Cc1ccc2c(c1)Cc1c(C(=O)NN3CCCCC3)nn(-c3ccc(Cl)cc3Cl)c1-2,-6.2%,.,-7.3%,.,-19.4%,.
SMILES,APEX1 inh,FEN1 inhibitor,BLM inh,L3MBTL1 inh,RECQ1 inh,WRN helicase inh
C=C1[C@@H]2C[C@]3(C(CC2=O)[C@]24C5C[C@H]3[C@H]2N(CC)C[C@]5(C)CC[C@@H]4O)[C@@H]1O (stereo not given in full),-1.2%,.,0.6%,.,2.0%,.
Cn1cccc1/C=C1/C(=O)NC(=O)N(Cc2ccc(F)cc2)C1=O,-9.7%,-6.4%,-22.0%,.,?,?
C#CCOCCOCCOCCNc1nc(N2CCN(C(=O)CCCCCCCCCCNC(=O)[C@H]([C@@H](C)CC)n3cc(CCCCN=C(N)N)nn3)CC2)nc(N2CCN(C(=O)CCCCCCCCCCNC(=O)[C@H](CO)n3cc(CCCCCN)nn3)CC2)n1,?,25.1µM*,.,-8.6%,.,22.4µM*
O=C1NC(=S)N(c2ccccc2F)C(=O)/C1=C\c1cccs1,-5.2%,-6.1%,4.1%,2.4%,?,50.1µM*
CO/C1=C\C(C)=C\[C@@H](C)[C@@H](O)[C@@H](C)C/C(C)=C/C=C/[C@H](OC)[C@@H]([C@@H](C)[C@@H](O)[C@H](C)[C@@]2(O)C[C@@H](O)[C@H](C)C(C(C)C)O2)OC1=O (stereo not given in full),?,.,-13.2%,.,i,.
CCCN(CCC)CCc1ccc(O)c(O)c1,0.2%,.,.,.,-1.2%,.
O=C1NC(=O)N(c2ccccc2)C(=O)/C1=C\c1ccc([N+](=O)[O-])o1,?,.,35.1%,3.16µM*,-25.5%,.
CCCN1CCc2cc(O)cc3c2[C@H]1Cc1ccc(O)c(O)c1-3,.,50.1µM*,.,.,.,-0.3%
O=C1C(I)=CC(=C(c2cc(I)c(O)c(I)c2)c2ccccc2C(=O)O)C=C1I,?,.,15.8µM*,.,.,.
OCC[n+]1c2ccccc2nc2ccc(N3CCOCC3)cc21,-8.7%,3.4%,?,?,12.6µM*,-2.1%
O=C1NC(=O)N(CC2CCCO2)C(=O)/C1=C/c1cccs1 (stereo not given),-3.8%,?,-5.5%,-29.4%,3.3%,-15.1%
COc1ccc(N2C(=O)/C(=C/c3ccc(C)o3)C(=O)NC2=S)c(OC)c1,-8.6%,?,-11.8%,-7.3%[2.29 µM],.,?
O=C1NC(=O)C(=Cc2ccc(-c3ccccc3[N+](=O)[O-])o2)C(=O)N1,17.1%,?,-1.0%,.,-4.5%,?
Cc1ccc(-n2c(O)c(C=NCc3ccco3)c(=O)[nH]c2=S)cc1C,?,-10.3%,?,31.6µM*,-16.2%,?
CCN(CC)C(=O)c1ccc(N(Cc2ccccc2)S(C)(=O)=O)cc1,6.9%,23.4%,2.3%,0.7%,.,6.6%

# Screening results: PubChem BioAssay, National Center for Advancing Translational Sciences (NCATS)
